Assay outcomes: PubChem, National Center for Advancing Translational Sciences (NCATS)
The list is not random: actives were taken first. Their share in the collection is about 5.2%.
Sfp inh: qHTS Assay for Inhibitors of Bacillus subtilis Sfp phosphopantetheinyl transferase (PPTase) | Biochemical Sfp PPTase activity, qHTS | 3.5% of 310,000 active | AID 1490, 2009 | Potency, µM, for the others: largest response in the series, negative = inhibition, hits mostly inhibitors;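 also: the enzyme is Sfp with the accession as filed and its product quenches rhodamine fluorescence; potency is read from the fitted curve at half-maximal effect; 0% = enzyme reaction without inhibitor and -100% = no enzyme wells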
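Buffer: 50 mM Hepes-Na pH 7.6, 10 mM MgCl2, 0.01% Nonidet P-40, 0.01% BSA. Enzyme 15 nM, pre-exposed to compound 15 min; substrates then added and fluorescence change tracked over 30 min.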
FBPA coupling cs: qHTS Assay for Inhibitors of Fructose-1,6-bisphosphate Aldolase from Giardia Lamblia: Coupling assay counterscreen. AID 2472, 2010. 0.67% of 290,000 active. activity change, negative = inhibition, % at 58.2 µM, hits read low. coupling enzyme system counterscreen, AmpLite Red fluorescence; in the data active = activity change below about -30%
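Counterscreen lacking aldolase: glyceraldehyde-3-phosphate coupling-enzyme reagent preincubated 10 min at RT with compound (at 57.5 uM final), then substrate/coupling system with AmpLite Red added; fluorescence read at 525/598 nm after 20 min RT.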
Tau ThT inhib: qHTS for Inhibitors of Tau Fibril Formation, Thioflavin T Binding. Microtubule-associated protein tau (Homo sapiens), P10636. recombinant tau K18 P301L, heparin-induced fibrillization, ThT fluorescence. Potency, µM (doses to about 57.4 µM), for inactives: at the highest dose activity, negative = inhibition, usual class: inhibitors. 2.1% of 270,000 active. AID 1460, 2008; also: potency is read from the fitted curve at half-maximal effect; nearly all actives have a fitted effect of over 55% in size
Target sequence (P10636 561-689 P618L limits assumed): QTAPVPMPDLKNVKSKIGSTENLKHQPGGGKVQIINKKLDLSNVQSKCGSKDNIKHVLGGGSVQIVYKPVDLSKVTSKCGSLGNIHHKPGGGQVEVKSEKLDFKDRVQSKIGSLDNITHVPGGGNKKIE
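Fibril formation assay: tau K18 P301L at 15 uM with trace Alexa 594 label, heparin inducer 20 uM, pH 7 sodium acetate buffer, 37 C for 6 hr; endpoint ThT signal.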
Tau fluor cs: Counterscreen qHTS for Inhibitors of Tau Fibril Formation, Fluorescence Polarization; tau K18 P301L Alexa594 fluorescence, heparin fibrillization; Potency, µM (top dose mostly 57.7 µM), for inactives: at the highest dose activity change, negative = decrease; 0.93% of 280,000 active; also: potency is read from the fitted curve at half-maximal effect; nearly all actives have a fitted effect of over 55% in size
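Human tau K18 P301L (15 uM unlabeled, 0.24 uM Alexa 594-labeled) in 100 mM sodium acetate pH 7 with 20 uM heparin, 6 hr at 37 C. ThT 30 uM added, 1 hr ambient; Alexa 594 FP and total fluorescence read at 555/632 nm.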
Tau FP inhib: qHTS for Inhibitors of Tau Fibril Formation, Fluorescence Polarization. Microtubule-associated protein tau (Homo sapiens), P10636. K18 P301L tau heparin fibrillization, Alexa594 FP, 6 h. Potency, µM (top dose mostly 57.7 µM), for inactives: at the highest dose activity, negative = inhibition, hits mostly inhibitors. 0.39% of 280,000 active. AID 1468, 2008; also: potency is read from the fitted curve at half-maximal effect; nearly all actives have a fitted effect of over 55% in size
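Quantitative HTS format: compounds meet 15 uM recombinant K18 P301L tau and Alexa 594-tau tracer in 100 mM sodium acetate pH 7; 20 uM heparin triggers fibrillization at 37 C over 6 hr; FP gives the signal.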
* marks the source's active call; other numbers are inactive results; ? = inconclusive; . = no result shown; [ ] = remark or other dose. Unless noted, calls follow the shape of the dose curve; as a rule, active = well fitted curve in the direction sought with a large enough effect; inconclusive = small, poorly fitted or top-dose-only effect, or another doubt; inactive = no such curve, though single readings can be large; an effect the other way counts as inactive or inconclusive. Unless noted, % is scaled to controls: 0 for no effect and ±100 for the full control effect.

SMILES	Sfp inh	FBPA coupling cs	Tau ThT inhib	Tau fluor cs	Tau FP inhib
NC(C(=O)N[C@@H]1C(=O)N2C(C(=O)O)=C(Cl)CS[C@H]12)c1ccccc1 (stereo not given in full)	.	.	28µM*	-15%	?
O=C(CSc1nc2ccccc2[nH]1)c1ccc2c(c1)OCO2	?	2	-14%	-2%	7%
O=C(N/N=C/c1ccc(-c2cccc(C(F)(F)F)c2)o1)c1ccccc1O	-19%	-1	-15%	-20%	-11%
O=C(CSc1nc2ccccc2[nH]1)Nc1nc(-c2cccc(Br)c2)cs1	7%	2	-11%	?	14µM*
Cn1c(-[n+]2c(-c3ccccc3)cc(-c3ccccc3)cc2-c2ccccc2)nc2cc([N+](=O)[O-])ccc21	22µM*	0	?	-20%	-2%
Cc1ccc(NC(=O)NCc2c(-n3cccc3)sc3c2CCCC3)c(Cl)c1	.	.	-13%	-16%	-4%
c1ccc(C(NCc2cccnc2)(c2ccccc2)c2ccccc2)cc1	?	3	.	.	.
COc1cccc(C(=O)NC(=S)Nc2nnn(C)n2)c1	50µM*	-4	1%	9%	-3%
CO/N=C/c1ccc(Sc2ccccc2N)c([N+](=O)[O-])c1	-10%	-2	?	28µM*[quencher]	5%
Cc1cc(C)cc(OC(=O)CS(=O)c2ccc(C(F)(F)F)cc2[N+](=O)[O-])c1 (stereo not given)	6%	-27	13µM*	?	?
COc1ccc(NS(=O)(=O)c2cc(NC(=O)/C=C/c3cccs3)ccc2N2CCOCC2)cc1	12%	2	-9%	16µM*[quencher]	4%
Cc1cccc2cc(C#N)c(NCc3ccccc3)nc12	?	-44*	1%	-9%	-8%
C[C@H]1Cc2c(COc3ccccc3)nc3c(c2CO1)CN(C(=O)C1CC1)CC3	19%	4	-2%[11.5 µM]	-10%[11.6 µM]	-2%[11.6 µM]
COc1cc(Cl)c(S(=O)(=O)N2CCCC2)cc1Cl	0%	3	5%	2%	-6%
COC(=O)c1c(NC(=O)/C=C/c2ccco2)sc2c1CCC2	-6%	0	-5%	8%	4%
COc1ccccc1NC(=S)N=Nc1c(O)[nH]c2ccc(Br)cc12	-16%	0	?	?	-2%
CN1CCc2c(sc3ncn4nc(-c5ccccc5O)nc4c23)C1	-3%	0	28µM*	-26%	?
Cc1ccccc1NC(=O)Cn1c(SCC(=O)Nc2ccc(F)cc2)nc2ccccc21	.	.	0%	-16%	?
COc1ccnc(CSC(N)=Nc2ccc(F)cc2)c1	22µM*	-1	28µM*	-24%	?
CN(C)c1ccc(N/C=C/C(=O)c2ccccc2)cc1	20µM*	-21	1.8µM*	?	-18%
COc1ccc(N2C(=O)CSC23C(=O)N(CC(=O)NC2CCCCC2)c2ccccc23)cc1 (stereo not given)	.	.	2%	-6%	-6%
CCOc1ccc2c(c1)[C@@H]1C=CC[C@@H]1[C@H](c1ccccc1Cl)N2	.	.	?	?	10%
COc1ccccc1NC(=O)C(=O)NCCc1csc(-c2cccc(F)c2)n1	.	.	-7%	-24%	-13%
COC(=O)C(CC(=O)c1ccc(C)cc1)n1nc(C)cc1C (stereo not given)	-1%	6	.	.	.
C=CCN1C(c2ccc(Br)cc2)=CS/C1=C(/C#N)c1nnc(N2CCOCC2)n1-c1ccccc1	79µM*	1	?	-21%	-10%
SMILES	Sfp inh	FBPA coupling cs	Tau ThT inhib	Tau fluor cs	Tau FP inhib
Cn1c2ccc(F)cc2c2ncn(Cc3ccco3)c(=O)c21	50µM*	-15	-7%	-2%	10%
Cn1c(=O)c([N+](=O)[O-])c(NCc2ccccc2Cl)c2ccccc21	-20%	-2	-17%	-25%	-1%
Cc1ccc(CNC(=O)C2(CC(C)C)C=CCN2C(=O)c2ccccc2)o1 (stereo not given)	40µM*	-1	?	-6%	-16%
Cc1cccc(NC(=O)CCc2c(C)nc3nc(CNC(=O)c4cccc(F)c4)nn3c2C)c1	.	.	-4%	-11%	0%
O=[N+]([O-])c1cccc(-c2ccc(C(=S)N3CCOCC3)o2)c1	20µM*	-25	12%	9%	-9%
CCOc1ccc(-n2c(=O)c3c(C)c(C)sc3n(Cc3c(F)cccc3Cl)c2=O)cc1	.	.	-4%	-6%	-3%
COCCNC(=O)CSc1nnc(NC(=O)C2CC(=O)N(c3ccccc3OC)C2)s1 (stereo not given)	50µM*	.	.	.	.
